Data: PubChem BioAssay (EPA / NIEHS)
Results filed as inconclusive are left out. The source made the active and inactive calls. How the source made its calls: active means hit-call score of the fitted dose curve at least 0.9, where 1 is the maximum; inconclusive means response in the unintended direction; inactive means score below 0.9.

assay: CCTE_Deisenroth_AIME_384WELL_CTox_Active: Cytotoxicity Assessment (CTOX) in CCTE's 384-well Estrogen Receptor Transactivation Assay with AIME metabolic competence (metabolism positive), Deisenroth Lab (AID 2284037);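 further: chemicals first conditioned 2 h by alginate-bound induced rat liver S9 before cells; activity means signal loss indicating cell death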
Protocol: CCTE_Deisenroth_AIME_384WELL (AIME metabolism assay) is a cell-based, single-readout assay that uses VM7Luc4E2, a human mammary gland/breast cell line, with measurements taken at 24 hour after chemical dosing in a 384-well plate.CCTE_Deisenroth_AIME_384WELL_CTox_Active is one of four assay components measured or calculated from the CCTE_Deisenroth_AIME_384WELL assay. It is designed to make measurements of a protease substrate, a type of viability indicator, as detected with substrate cleavage to a fluorescent probe in living cells.CCTE_Deisenroth_AIME_384WELL_CTox_Active is a component of the CCTE_Deisenroth_AIME_384WELL assay that measures the effect of retroftting the VM7Luc ERTA assay with the Alginate Immobolization of Metabolic Enzymes (AIME) metabolism method. AIME is optimized to impart phase I hepatic metabolism using phenobarbital/beta-naphthoflavone induced hepatic S9 from male Sprague Dawley rats. Parent chemicals are incubated for 2 hours in the AIME assay prior to transfer to the VM7Luc ERTA assay plate. […] This endpoint evaluates cytotoxicity in metabolism positive mode. Using a type of flourescent probe in VM7Luc cells, loss-of-signal activity can be used to understand loss of viability. This assay endpoint, CCTE_Deisenroth_AIME_384WELL_CTox_Active, was analyzed with bidirectional fitting in the ERTA assay.
The AIME procedure consists of a preparative "pre-stamping" step using a barium chloride/poly-L-lysine (PLL) solution followed by "stamping" the lid in alginate-hepatic S9 (metabolism positive) or alginate-water (metabolism negative) to form microspheres. Once stamping is completed, the AIME lids are placed in duplicate microplates (metabolism positive or negative) containing chemical solutions and incubated for two hours to facilitate metabolic reactions. The conditioned medium, containing parent chemical or metabolites, is then transferred to the cell-based VM7Luc Estrogen Receptor Transactivation Assay (ERTA) for 24 hours. A typical experimental design tests a 10-point concentration series (0.002 - 200 uM) for 8 compounds (96-well format) (Deisenroth 2020) or 32 compounds (384-well format) (Hopperstad 2022) in single technical replicate. AIME assay controls include trans-stilbene (bioactivated control) and ethylparaben (bioinactivated control). ERTA assay plate controls include 17-beta estradiol (positive control) and DMSO (solvent control). Experiments typically comprise a minimum of four experimental replicates (n=4).

Row | SMILES | outcome
1 | O=C(Nc1ccc([N+](=O)[O-])cc1Cl)c1cc(Cl)ccc1O | inactive
2 | Oc1ccc(C(c2ccc(O)cc2)C(Cl)(Cl)Cl)cc1 | inactive
3 | C[C@]12C[C@H](O)[C@H]3[C@@H](CCC4=CC(=O)CC[C@@]43C)[C@@H]1CC[C@@H]2C(=O)CO | inactive
4 | CCCCOC(=O)[C@@H](C)Oc1ccc(Oc2ccc(C(F)(F)F)cn2)cc1 | inactive
5 | CCOC(=O)COc1cc(-n2ncc(C(F)(F)F)c(C)c2=O)c(F)cc1Cl | inactive
6 | CCCOC(=O)NCCCN(C)C | inactive
7 | Cc1nn(C)c(Oc2ccccc2)c1C=NOCc1ccc(C(=O)OC(C)(C)C)cc1 | inactive
8 | CCCCOC(=O)C(C)Oc1ccc(Oc2ccc(C(F)(F)F)cn2)cc1 (stereo not given) | inactive
9 | CSC(=O)c1cccc2nnsc12 | inactive
10 | CC(=O)[C@H]1CC[C@H]2[C@@H]3CCC4=CC(=O)CC[C@]4(C)[C@H]3CC[C@]12C | inactive
11 | O=C(O)c1ccccc1 | inactive
12 | N#CSCSc1nc2ccccc2s1 | inactive
13 | c1ccc2[nH]c(-c3cscn3)nc2c1 | inactive
14 | CCSC(=O)N(CC(C)C)CC(C)C | inactive
15 | O=C(c1ccc(O)cc1O)c1ccc(O)cc1O | inactive
